High-throughput results (PubChem)
LRH-1 inv ag: NR5A2 inverse agonism in reporter assay | O00482 | HEK293T StAR-luciferase reporter, LRH-1 transfected, 24 h | inhibition, % at 3.6 µM | 360,000 tested, 0.13% active | AID 602396;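 active means inhibition above the mean inhibition of all tested compounds plus 3 SD, cut at about 73% in these data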
COUP-TFII inh: blocks human COUP-TFII nuclear receptor | AID 686940 | inhibition, % at 8.6 µM | 370,000 tested, 0.7% active | HEK293T NGFI-A luciferase reporter, luminescence | P24468;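 active means inhibition above a per-plate cutoff, mean inhibition of test wells between control levels plus 3 SD, cut at about 38% in these data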;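 further: cells cotransfected with COUP-TFII expression vector driving the NGFI-A reporter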
Target sequence (P24468 whole entry, looked up): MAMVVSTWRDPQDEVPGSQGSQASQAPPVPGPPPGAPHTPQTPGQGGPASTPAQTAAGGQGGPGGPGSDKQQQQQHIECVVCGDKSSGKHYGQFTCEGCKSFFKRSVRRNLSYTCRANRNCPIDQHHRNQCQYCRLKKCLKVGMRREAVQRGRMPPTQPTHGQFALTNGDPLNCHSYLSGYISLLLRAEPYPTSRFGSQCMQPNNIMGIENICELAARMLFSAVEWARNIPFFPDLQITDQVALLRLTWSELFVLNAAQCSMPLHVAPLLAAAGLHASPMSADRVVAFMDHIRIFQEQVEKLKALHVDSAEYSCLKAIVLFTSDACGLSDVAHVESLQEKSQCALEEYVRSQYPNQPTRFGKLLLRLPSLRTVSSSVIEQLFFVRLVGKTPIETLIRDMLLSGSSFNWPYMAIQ
SRC1 inh: human NCOA1 inhibition | Q15788 | HEK293 GAL4-SRC1 luciferase reporter, luminescence | inhibition, % at 3.6 µM | 360,000 tested, 0.12% active | AID 588354;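 active means inhibition above the campaign mean plus 3 SD, with each screening campaign given its own cutoff, cut at about 60% in these data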
NCOA2 inhibitor: inhibits human steroid receptor coactivator 2; inhibition, % at 9 µM; 370,000 tested, 0.17% active; Q15596; HEK293 GAL4-SRC2 luciferase reporter, luminescence; AID 651957;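 active means inhibition above the mean inhibition of all tested compounds plus 3 SD, set per campaign, cut at about 52% in these data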
NCOA3 inh: human NCOA3 inhibition; 360,000 tested, 0.17% active; AID 588352; inhibition, % at 3.6 µM; HEK293 GAL4-SRC3 luciferase reporter, luminescence; Q9Y6Q9;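 active means inhibition above a per-campaign cutoff, the mean of all compounds plus 3 SD, cut at about 60% in these data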;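 further: higher means less SRC3-driven luciferase light from the GAL4 reporter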
VP16 Luc counter: counter-screen for COUP-TFII antagonists: inhibitors of VP16; shares compounds with COUP-TFII inh; HEK293 Gal4-VP16 luciferase reporter, luminescence; inhibition, % at 8.5 µM; 2,500 tested, 25% active; AID 687007; in the data active means inhibition above about 13%
NR2F2 inh conf: confirmation of human COUP-TFII (NR2F2) inhibitors | 2,500 tested, 45% active | inhibition, % at 8.5 µM | shares compounds with COUP-TFII inh | AID 687008 | HEK293 NGFI-A luciferase reporter, luminescence;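 active means mean inhibition over three repeats above a set limit taken from the earlier primary screen, cut at about 38% in these data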
Large screens that a line does not name were inactive (follow-up assays come after a bar, where shown). A selection: hits, their analogues and other compounds. The true share with any hit is near 0.84%.

CCC1=C(CC2NCCc3ccccc32)CC2c3cc(OC)c(OC)cc3CCN2C1 (centres undefined)	LRH-1 inv ag 88, COUP-TFII inh 67, SRC1 inh 73, NCOA2 inhibitor 55, NCOA3 inh 82 | VP16 Luc counter inactive | NR2F2 inh conf 54
Cc1ccc(C#CC[N+]2(CC#Cc3ccc(C)cc3)CCCCC2)cc1	COUP-TFII inh 45 | VP16 Luc counter 13 | NR2F2 inh conf inactive
CC1CCc2nc(NC(=O)C3COc4ccccc4O3)sc2C1 (centres undefined)	COUP-TFII inh 64 | VP16 Luc counter 18 | NR2F2 inh conf 57
O=[N+]([O-])c1ccc(C[n+]2cccc3c4ccccc4ccc32)cc1	COUP-TFII inh 58 | VP16 Luc counter inactive | NR2F2 inh conf inactive
O=C(CCn1nnc2ccccc21)N1CCN(c2ccccc2F)CC1	none (no result: LRH-1 inv ag, SRC1 inh, NCOA3 inh)
CCCCCc1ccc(OCCOCCn2c[n+](C)c3ccccc32)c(CCCCC)c1	none (no result: COUP-TFII inh, NCOA2 inhibitor)
COc1ccc(-c2ccc3c(n2)CCCN3S(=O)(=O)c2c(C)noc2C)cc1	none (no result: LRH-1 inv ag, SRC1 inh, NCOA3 inh)
O=C(COc1ccc(C(=O)c2ccc(F)cc2)cc1)Nc1cccc(S(=O)(=O)N2CCOCC2)c1	COUP-TFII inh 47.8 | VP16 Luc counter inactive | NR2F2 inh conf inactive
COc1ccc(-c2cn(-c3ccc(OC)cc3)c3[n+]2-c2ccccc2CC3)cc1	COUP-TFII inh 62, NCOA3 inh 69 | VP16 Luc counter inactive | NR2F2 inh conf 55
Cc1sc2ncnc(NCC(O)c3ccc([N+](=O)[O-])cc3)c2c1C (centres undefined)	COUP-TFII inh 62.5 | VP16 Luc counter inactive | NR2F2 inh conf 50.0
CC(C)(C)C(=O)Nc1cccc(OC(F)(F)C(F)Cl)c1 (centres undefined)	none
Cc1cc(NC(=O)c2ccc3c(c2)OCCO3)ccc1NC(=O)c1ccco1	none
O=C(C(=O)N1CCC(CNC(=O)c2ccccc2F)CC1)c1cc2ccccc2o1	none (no result: LRH-1 inv ag, SRC1 inh, NCOA3 inh)
Nc1ccn([C@@H]2O[C@H](CO)[C@@H](O)[C@@H]2O)c(=O)n1	none
COc1cc(C#Cc2c(-c3cncn3C)n(C)c3ccc(-c4cnc(OC)nc4)cc23)cc(OC)c1	COUP-TFII inh 45 | VP16 Luc counter inactive | NR2F2 inh conf inactive
COC(=O)c1cc2c(c3c4cc(F)ccc4n(S(=O)(=O)c4ccc(C)cc4)c13)C(=O)N(c1ccc(OC)cc1)C2	none (no result: LRH-1 inv ag, SRC1 inh, NCOA3 inh)
Cc1ccc(CNC(=O)C(=O)NCC2OCCN2S(=O)(=O)c2ccc(Br)cc2)cc1 (centres undefined)	COUP-TFII inh 47.6 | VP16 Luc counter inactive | NR2F2 inh conf inactive
Nc1nc[nH]c(=O)c1N=Cc1ccccc1	none
COc1ccc(COc2ccccc2C(=O)NCc2ccccc2)cc1F	COUP-TFII inh 41.5 | VP16 Luc counter inactive | NR2F2 inh conf inactive
C[C@H]1CN(c2ccc(N3CCN(C(=O)OC(C)(C)C)C[C@@H]3C)cc2C#N)CCN1Cc1ccccc1	none (no result: LRH-1 inv ag, SRC1 inh, NCOA3 inh)
Cc1nc(C)c(-c2ccc(SCC(=O)Nc3cccc(Cl)c3)nn2)s1	COUP-TFII inh 53 | VP16 Luc counter inactive | NR2F2 inh conf inactive
CCN(CC)S(=O)(=O)c1ccc(C)c(NC(=O)CNc2cccc(S(=O)(=O)N3CCCC3)c2)c1	none
O=C(NCc1ccncc1)c1ccc(-c2ccc(F)c(F)c2)c2ccoc12	COUP-TFII inh 70.1 | VP16 Luc counter inactive | NR2F2 inh conf 41.0
CC(=O)c1c(C)[nH]c(C(=O)OCCCCN2C(=O)c3ccccc3C2=O)c1C	COUP-TFII inh 53 | VP16 Luc counter inactive | NR2F2 inh conf 61
CN(Cc1ccc(F)cc1)C(=O)c1cccc(S(=O)(=O)NCc2ccccc2)c1	none
COC(=O)C1=C(C)N(C)C(=NCc2ccc(OC)cc2)NC1c1ccccc1 (centres undefined)	none (no result: LRH-1 inv ag, SRC1 inh, NCOA3 inh)
Cc1ccc[n+](Cc2ccc([N+](=O)[O-])cc2)c1	none
CN(CC(=O)Nc1cccc(S(=O)(=O)N2CCCC2)c1)CC(=O)Nc1ccc(Cl)c(C(F)(F)F)c1	COUP-TFII inh 42.3 | VP16 Luc counter inactive | NR2F2 inh conf inactive
Cc1cc(-c2ccc(C)c(S(=O)(=O)NCCCN3CCN(c4ccccc4)CC3)c2)on1	COUP-TFII inh 62 | VP16 Luc counter inactive | NR2F2 inh conf inactive
COc1ccc(NC(=O)C2Cc3c(-c4ccncc4)ccnc3O2)cc1OC (centres undefined)	none
COc1ccc(-c2ccc(C(=O)NCc3ccc(F)c(F)c3)c3occc23)c(C)c1	none
O=C(CSc1nnnn1C1CC2CCC1C2)Nc1ccnc2ccccc12 (centres undefined)	COUP-TFII inh 72 | VP16 Luc counter inactive | NR2F2 inh conf 70
CC(C)Nc1ncnc2ccc(Br)cc12	COUP-TFII inh 53, SRC1 inh 66, NCOA3 inh 62 | VP16 Luc counter 19 | NR2F2 inh conf 45
COc1ccc(C2=Nn3c([n+](C)c4ccccc43)SC2)cc1	COUP-TFII inh 73 | VP16 Luc counter inactive | NR2F2 inh conf 65
COc1cc(CNc2ncnc3c2ncn3[C@H]2CN(Cc3ccccc3)C[C@@H](COC(C)=O)O2)cc(OC)c1OC	none
C[C@H](O)[C@@H]1C(=O)N2CCc3c([nH]c4c(-c5ccccc5)cccc34)[C@@H]2C[C@@H]1N(C)C(=O)OCc1ccccc1	none (no result: LRH-1 inv ag, SRC1 inh, NCOA3 inh)
Cc1ccc(NCC(=O)Nc2cccc(S(=O)(=O)N(C)C)c2)cc1S(=O)(=O)N1CCCCCC1	COUP-TFII inh 49.1 | VP16 Luc counter inactive | NR2F2 inh conf inactive
CCCCCc1ccc(OCCC[n+]2ccccc2)c(CCCCC)c1	COUP-TFII inh 57, NCOA3 inh 66 | VP16 Luc counter 14 | NR2F2 inh conf inactive
Cc1nc(C)c(-c2ccc(SCC(=O)Nc3cccc(F)c3)nn2)s1	COUP-TFII inh 47 | VP16 Luc counter inactive | NR2F2 inh conf inactive
COc1cccc(-c2cc(CNC(=O)[C@H]3O[C@@H](n4cnc(C(N)=O)n4)[C@H](O)[C@@H]3O)no2)c1	none (no result: LRH-1 inv ag, SRC1 inh, NCOA3 inh)
Cc1ccc(S(=O)(=O)N2CC(CBr)=CCC2c2ccccc2)cc1 (centres undefined)	none (no result: LRH-1 inv ag, SRC1 inh, NCOA3 inh)
C=CCOc1ccc(CN(C)C(=O)c2ccc(CNS(=O)(=O)c3ccc(C)c(C)c3)cc2)cc1	COUP-TFII inh 41.0 | VP16 Luc counter inactive | NR2F2 inh conf inactive
O=C(N/N=C\c1c(O)ccc2ccccc12)c1ccc(O)cc1	none
COC(=O)C1=C(C)N(C)C(=NCC2CC2)NC1c1ccc(Cl)cc1 (centres undefined)	none (no result: LRH-1 inv ag, SRC1 inh, NCOA3 inh)
CN=c1scc(-c2cccs2)n1/N=C/c1ccccc1O	LRH-1 inv ag 98, COUP-TFII inh 94, SRC1 inh 92, NCOA2 inhibitor 88, NCOA3 inh 93 | VP16 Luc counter 88 | NR2F2 inh conf 108
Cc1nc2ccccc2c2oc(C(=O)N3CCN(C4CCCCC4)CC3)cc12	COUP-TFII inh 42 | VP16 Luc counter inactive | NR2F2 inh conf inactive
CCc1ccc(CNC(=O)c2cc3c(C)nc4ccccc4c3o2)cc1	COUP-TFII inh 51 | VP16 Luc counter inactive | NR2F2 inh conf inactive
N#Cc1cc([N+](=O)[O-])ccc1N1CCN(c2ccccc2O)CC1	none
CC(=O)Oc1c(Cl)cc(N(C(C)=O)S(=O)(=O)c2ccccc2)c2ccccc12	COUP-TFII inh 53 | VP16 Luc counter 28 | NR2F2 inh conf inactive
COc1ccc(-n2cc(-c3ccccc3)[n+]3c2CCCCC3)cc1	none
COc1ccc(NC(=O)CCC(=O)Nc2nnc(CC(C)C)s2)cc1Cl	none
